{"source": "PubChem BioAssay AID1159580", "about": "(chemical genetic matrix, 2015)", "experiment": "chemical genetic growth profiling, strain panel (AID 1159580);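 also: tested at 20 µM; growth read once vehicle control cultures reached saturation at 30 °C; 1 = growth at the plate median or of vehicle wells; lower values mean less growth of the strain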", "settings": "S. cerevisiae deletion strains, growth OD", "note": "Values joined by “and” are separate entries in the source; they are usually repeats but may differ in a detail not shown here. Equal values may be shown once. The whole screen tested about 5,500 compounds, of which about 2,000 (36%) were called active. Not shown: some 18% with an inconclusive outcome. Rule as the data show it: active = normalized growth mostly below about 0.91 (no sharp cut-off); inconclusive = no clear call, values can overlap the other calls; inactive = mostly above about 0.92. The list shows a part of the results."}
{"smiles": "C=CC(C1=CC(=O)C(OC)=CC1=O)c1ccccc1", "note": "(configuration not stated)", "values": [{"measurement": "normalized growth", "setting": "locus YAL013W, strain DEP1, stronger effect = lower value", "result": "0.908 (active)"}, {"measurement": "normalized growth", "setting": "locus YAL021C, strain ccr4, stronger effect = lower value", "result": "1.04 (inactive)"}, {"measurement": "normalized growth", "setting": "locus YAL026C, strain drs2, stronger effect = lower value", "result": "0.853 (active)"}, {"measurement": "normalized growth", "setting": "locus YAL030W, strain snc1, stronger effect = lower value", "result": "0.92 (active)"}, {"measurement": "normalized growth", "setting": "locus YBL061C, strain skt5, stronger effect = lower value", "result": "0.847 (active)"}, {"measurement": "normalized growth", "setting": "locus YBR009C, strain hhf1, stronger effect = lower value", "result": "0.728 (active)"}, {"measurement": "normalized growth", "setting": "locus YBR021W, strain FUR4, stronger effect = lower value", "result": "0.922 (inactive)"}, {"measurement": "normalized growth", "setting": "locus YBR023C, strain chs3, stronger effect = lower value", "result": "0.85 (active)"}, {"measurement": "normalized growth", "setting": "locus YBR171W, strain sec66, stronger effect = lower value", "result": "0.992 (inactive)"}, {"measurement": "normalized growth", "setting": "locus YBR229C, strain ROT2, stronger effect = lower value", "result": "0.969 (inactive)"}, {"measurement": "normalized growth", "setting": "locus YBR231C, strain swc5, stronger effect = lower value", "result": "0.947 (inactive)"}, {"measurement": "normalized growth", "setting": "locus YBR279W, strain paf1, stronger effect = lower value", "result": "0.858 (active)"}, {"measurement": "normalized growth", "setting": "locus YCL011C, strain gbp2, stronger effect = lower value", "result": "0.843 (active)"}, {"measurement": "normalized growth", "setting": "locus YCL016C, strain dcc1, stronger effect = lower value", "result": "0.845 (active)"}, {"measurement": "normalized growth", "setting": "locus YCL029C, strain bik1, stronger effect = lower value", "result": "0.948 (inactive)"}, {"measurement": "normalized growth", "setting": "locus YCL061C, strain MRC1, stronger effect = lower value", "result": "0.911 (active)"}, {"measurement": "normalized growth", "setting": "locus YCL069W, strain vba3, stronger effect = lower value", "result": "0.954 (inactive)"}, {"measurement": "normalized growth", "setting": "locus YCR088W, strain abp1, stronger effect = lower value", "result": "0.969 (inactive)"}, {"measurement": "normalized growth", "setting": "locus YDL005C, strain med2, stronger effect = lower value", "result": "1 (inactive)"}, {"measurement": "normalized growth", "setting": "locus YDL035C, strain GPR1, stronger effect = lower value", "result": "0.825 (active)"}, {"measurement": "normalized growth", "setting": "locus YDL040C, strain nat1, stronger effect = lower value", "result": "1 (inactive)"}, {"measurement": "normalized growth", "setting": "locus YDL074C, strain BRE1, stronger effect = lower value", "result": "0.781 (inactive)"}, {"measurement": "normalized growth", "setting": "locus YDL101C, strain DUN1, stronger effect = lower value", "result": "0.94 (inactive)"}, {"measurement": "normalized growth", "setting": "locus YDL134C, strain PPH21, stronger effect = lower value", "result": "0.944 (inactive)"}, {"measurement": "normalized growth", "setting": "locus YDL185W, strain tfp1, stronger effect = lower value", "result": "0.948 (inactive)"}, {"measurement": "normalized growth", "setting": "locus YDL192W, strain arf1, stronger effect = lower value", "result": "0.843 (active)"}, {"measurement": "normalized growth", "setting": "locus YDR001C, strain nth1, stronger effect = lower value", "result": "0.983 (inactive)"}, {"measurement": "normalized growth", "setting": "locus YDR069C, strain doa4, stronger effect = lower value", "result": "0.982 (inactive)"}, {"measurement": "normalized growth", "setting": "locus YDR101C, strain arx1, stronger effect = lower value", "result": "0.854 (active)"}, {"measurement": "normalized growth", "setting": "locus YDR137W, strain rgp1, stronger effect = lower value", "result": "0.616 (active)"}, {"measurement": "normalized growth", "setting": "locus YDR150W, strain NUM1, stronger effect = lower value", "result": "0.972 (inactive)"}, {"measurement": "normalized growth", "setting": "locus YDR159W, strain sac3, stronger effect = lower value", "result": "0.85 (active)"}, {"measurement": "normalized growth", "setting": "locus YDR162C, strain NBP2, stronger effect = lower value", "result": "0.607 (active)"}, {"measurement": "normalized growth", "setting": "locus YDR195W, strain ref2", "result": "1.32 [resistant] (active)"}, {"measurement": "normalized growth", "setting": "locus YDR297W, strain sur2, stronger effect = lower value", "result": "0.913 (active)"}, {"measurement": "normalized growth", "setting": "locus YDR318W, strain mcm21, stronger effect = lower value", "result": "0.83 (active)"}, {"measurement": "normalized growth", "setting": "locus YDR334W, strain swr1, stronger effect = lower value", "result": "0.999 (inactive)"}, {"measurement": "normalized growth", "setting": "locus YDR335W, strain msn5, stronger effect = lower value", "result": "0.968 (inactive)"}, {"measurement": "normalized growth", "setting": "locus YDR388W, stronger effect = lower value", "result": "0.907 (active)"}, {"measurement": "normalized growth", "setting": "locus YDR392W, strain spt3, stronger effect = lower value", "result": "0.233 (active)"}, {"measurement": "normalized growth", "setting": "locus YDR502C, strain sam2, stronger effect = lower value", "result": "0.902 (active)"}, {"measurement": "normalized growth", "setting": "locus YEL003W, strain gim4, stronger effect = lower value", "result": "0.823 (active)"}, {"measurement": "normalized growth", "setting": "locus YEL037C, strain rad23, stronger effect = lower value", "result": "0.993 (inactive)"}, {"measurement": "normalized growth", "setting": "locus YEL061C, strain CIN8 (second series), stronger effect = lower value", "result": "0.966 (inactive)"}, {"measurement": "normalized growth", "setting": "locus YEL061C, strain CIN8, stronger effect = lower value", "result": "0.932 (inactive)"}, {"measurement": "normalized growth", "setting": "locus YER015W, strain faa2, stronger effect = lower value", "result": "0.815 (active)"}, {"measurement": "normalized growth", "setting": "locus YER016W, strain bim1, stronger effect = lower value", "result": "0.985 (inactive)"}, {"measurement": "normalized growth", "setting": "locus YER110C, stronger effect = lower value", "result": "0.936 (inactive)"}, {"measurement": "normalized growth", "setting": "locus YER111C, strain swi4, stronger effect = lower value", "result": "0.977 (inactive)"}, {"measurement": "normalized growth", "setting": "locus YER155C, strain BEM2 (second series), stronger effect = lower value", "result": "0.43 (active)"}, {"measurement": "normalized growth", "setting": "locus YER155C, strain BEM2, stronger effect = lower value", "result": "0.956 (inactive)"}, {"measurement": "normalized growth", "setting": "locus YER167W, strain BCK2, stronger effect = lower value", "result": "0.747 (active)"}, {"measurement": "normalized growth", "setting": "locus YFR010W, strain ubp6, stronger effect = lower value", "result": "0.979 (inactive)"}, {"measurement": "normalized growth", "setting": "locus YGL078C, strain dbp3, stronger effect = lower value", "result": "0.998 (inactive)"}, {"measurement": "normalized growth", "setting": "locus YGL086W, strain mad1, stronger effect = lower value", "result": "0.853 (active)"}, {"measurement": "normalized growth", "setting": "locus YGL167C, strain pmr1, stronger effect = lower value", "result": "0.973 (inactive)"}, {"measurement": "normalized growth", "setting": "locus YGL173C, strain kem1, stronger effect = lower value", "result": "0.855 (active)"}, {"measurement": "normalized growth", "setting": "locus YGL227W, strain vid30, stronger effect = lower value", "result": "0.963 (inactive)"}, {"measurement": "normalized growth", "setting": "locus YGL240W, strain doc1, stronger effect = lower value", "result": "0.708 (active)"}, {"measurement": "normalized growth", "setting": "locus YGL248W, strain PDE1, stronger effect = lower value", "result": "0.947 (inactive)"}, {"measurement": "normalized growth", "setting": "locus YGL253W, strain hxk2, stronger effect = lower value", "result": "0.92 (inactive)"}, {"measurement": "normalized growth", "setting": "locus YGR078C, strain PAC10, stronger effect = lower value", "result": "0.734 (active)"}, {"measurement": "normalized growth", "setting": "locus YGR135W, strain pre9, stronger effect = lower value", "result": "0.864 (active)"}, {"measurement": "normalized growth", "setting": "locus YGR229C, strain SMI1, stronger effect = lower value", "result": "0.692 (active)"}, {"measurement": "normalized growth", "setting": "locus YGR252W, strain gcn5, stronger effect = lower value", "result": "0.854 (inactive)"}, {"measurement": "normalized growth", "setting": "locus YHR013C, strain ard1, stronger effect = lower value", "result": "0.876 (inactive)"}, {"measurement": "normalized growth", "setting": "locus YHR027C, strain rpn1, stronger effect = lower value", "result": "0.92 (active)"}, {"measurement": "normalized growth", "setting": "locus YHR030C, strain SLT2, stronger effect = lower value", "result": "0.895 (active) and 0.797 (active)"}, {"measurement": "normalized growth", "setting": "locus YHR079C, strain IRE1 (second series), stronger effect = lower value", "result": "0.908 (active)"}, {"measurement": "normalized growth", "setting": "locus YHR079C, strain IRE1, stronger effect = lower value", "result": "0.824 (active)"}, {"measurement": "normalized growth", "setting": "locus YHR094C, strain hxt1, stronger effect = lower value", "result": "0.956 (inactive)"}, {"measurement": "normalized growth", "setting": "locus YHR129C, strain ARP1, stronger effect = lower value", "result": "0.88 (active)"}, {"measurement": "normalized growth", "setting": "locus YHR142W, strain chs7, stronger effect = lower value", "result": "0.729 (active)"}, {"measurement": "normalized growth", "setting": "locus YHR200W, strain rpn10, stronger effect = lower value", "result": "0.92 (active)"}, {"measurement": "normalized growth", "setting": "locus YIL066C, strain RNR3, stronger effect = lower value", "result": "0.824 (active)"}, {"measurement": "normalized growth", "setting": "locus YIL073C, strain SPO22, stronger effect = lower value", "result": "0.723 (inactive)"}, {"measurement": "normalized growth", "setting": "locus YIL125W, strain kgd1, stronger effect = lower value", "result": "0.963 (inactive)"}, {"measurement": "normalized growth", "setting": "locus YIR030C, strain dcg1, stronger effect = lower value", "result": "0.929 (inactive)"}, {"measurement": "normalized growth", "setting": "locus YJL092W, strain hpr5, stronger effect = lower value", "result": "0.95 (inactive)"}, {"measurement": "normalized growth", "setting": "locus YJL095W, strain BCK1 (second series), stronger effect = lower value", "result": "0.873 (active)"}, {"measurement": "normalized growth", "setting": "locus YJL095W, strain BCK1, stronger effect = lower value", "result": "0.852 (inactive) and 0.869 (active)"}, {"measurement": "normalized growth", "setting": "locus YJL115W, strain asf1, stronger effect = lower value", "result": "1 (inactive)"}, {"measurement": "normalized growth", "setting": "locus YJL129C, strain trk1, stronger effect = lower value", "result": "0.947 (inactive)"}, {"measurement": "normalized growth", "setting": "locus YJL134W, strain LCB3, stronger effect = lower value", "result": "0.96 (inactive)"}, {"measurement": "normalized growth", "setting": "locus YJL154C, strain vps35, stronger effect = lower value", "result": "0.999 (inactive)"}, {"measurement": "normalized growth", "setting": "locus YJL164C, strain tpk1, stronger effect = lower value", "result": "0.77 (active)"}, {"measurement": "normalized growth", "setting": "locus YJL166W, strain qcr8, stronger effect = lower value", "result": "0.686 (active)"}, {"measurement": "normalized growth", "setting": "locus YJL168C, strain set2, stronger effect = lower value", "result": "0.953 (inactive)"}, {"measurement": "normalized growth", "setting": "locus YJL187C, strain SWE1 (second series), stronger effect = lower value", "result": "0.944 (inactive)"}, {"measurement": "normalized growth", "setting": "locus YJL187C, strain SWE1, stronger effect = lower value", "result": "0.855 (active)"}, {"measurement": "normalized growth", "setting": "locus YJR043C, strain POL32, stronger effect = lower value", "result": "0.768 (active)"}, {"measurement": "normalized growth", "setting": "locus YJR066W, strain TOR1, stronger effect = lower value", "result": "0.858 (inactive)"}]}
